Potency and outcome data for 7 molecules are collected here from PubChem BioAssay (Tox21).

Assay [1] concerns the target Progesterone receptor (Homo sapiens) (UniProt P06401). The assay can be described thus: qHTS assay to identify small molecule agonists of the progesterone receptor (PR) signaling pathway (AID 1346784; calls by dose curve; note: nearly all actives have a fitted effect of over 30% in size; note: potency is the fitted concentration of half-maximal effect). In a few lines: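 Fluorescence from LiveBLAzer B/G FRET substrate cleavage (2 hr, RT) reported PR activation in PR-UAS-bla HEK 293T cells treated 16 hr at 37C/5% CO2 with compounds; medium contained 2% charcoal-stripped FBS.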
(Quantitative high-throughput screening tests each substance at several concentrations.)

For assay [2] the target is unchanged. The experiment in a line: qHTS assay to identify small molecule antagonists of the progesterone receptor (PR) signaling pathway (AID 1346795; active = well fitted inhibition curve with a large enough effect in the signal ratio in the repeat runs, not every such curve was filed as active; the % refers to the signal ratio). In a few lines:
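Fluorescence intensity measured 2 hr after adding beta-lactamase FRET substrate to PR-UAS-bla HEK293T cells that had been co-treated 16 hr with compound and 1 nM R5020 (final concentration) in 2% charcoal-stripped FBS.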

Assay [3] is described as follows: qHTS assay to identify small molecule antagonists of the progesterone receptor (PR) signaling pathway - cell viability counter screen (AID 1346798). Note: series mostly up to about 92 µM; nearly all actives have a fitted effect of over 50% in size. In a few lines: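 CellTiter-Glo luminescence; PR-UAS-bla HEK293T, 3,000 cells/well; compound + R5020, 16 hr, 37C/5% CO2; 30 min RT before read.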
The nature of assay [4]: qHTS assay to identify small molecule agonists of the progesterone receptor (PR) signaling pathway - cell viability counter screen (AID 1346799; calls by dose curve; note: nearly all actives have a fitted effect of over 45% in size). In a few lines: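 In parallel with the beta-lactamase readout, cytotoxicity toward PR-UAS-bla HEK293T cells was measured by CellTiter-Glo luminescence following 16 hr compound incubation in 2% charcoal-stripped FBS medium.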
Assay [5] is described as follows: qHTS assay to identify small molecule antagonists of the TGF-beta/Smad signaling pathway - cell viability counter screen (AID 1346824). Note: nearly all actives have a fitted effect of over 50% in size. In a few lines:
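SBE-bla HEK 293T cells were plated overnight at 37 C, then given compounds in DMSO plus TGF-beta1 (added as 0.25 ng/mL solution) for 5 hr. After the bla read, CellTiter-Glo was added to the same wells and luminescence read after 30 min at room temperature.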

Assay [6] is described as follows: qHTS assay to identify small molecule agonists of the TGF-beta/Smad signaling pathway - cell viability counter screen (AID 1346829). Note: top concentration of the series differs between compounds; nearly all actives have a fitted effect of over 45% in size. In a few lines: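 CellTiter-Glo luminescence readout; SBE-bla HEK 293T cells, overnight plating, compound 5 hr at 37 C/5% CO2, then bla substrate 2 hr RT, then CellTiter-Glo 30 min RT.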
Assay [7] can be described thus: qHTS assay to identify small molecule agonists of the TGF-beta/Smad signaling pathway (AID 1346859; active = well fitted activation curve with a large enough effect in the signal ratio in the repeat runs, not every such curve was filed as active; the % refers to the signal ratio; note: series mostly up to about 77 µM). In a few lines:
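After overnight seeding, SBE-bla HEK 293T cells are dosed with compounds in DMSO and kept 5 hr at 37 C, 5% CO2. LiveBLAzer-type FRET substrate is then applied for 2 hr at room temperature.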

Assay [8] in a line: Human pregnane X receptor (PXR) small molecule agonists, qHTS cell viability counter screen (AID 1346977). Note: nearly all actives have a fitted effect of over 50% in size. In a few lines: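 Viability counter screen: CellTiter-Fluor signal in PXR-Luc HepG2 cells, 24hr compound exposure, 37C, 5% CO2.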
A short description of assay [9]: Caspase-3/7 induction in HepG2 cells by small molecules, qHTS assay (AID 1346978). Note: nearly all actives have a fitted effect of over 15% in size. In a few lines: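 Wild-type HepG2 cells (2,000/well) were settled 5 h at 37 C, 5% CO2, then exposed to compounds in DMSO for 17 h. Caspase-3/7 activity was read by luminescence 30 min after adding Caspase-Glo 3/7 reagent at room temperature.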
Assay [10] in a line: Caspase-3/7 induction in CHO-K1 cells by small molecules, qHTS cell viability counter screen (AID 1346979). Note: nearly all actives have a fitted effect of over 35% in size. Note: potency is the fitted concentration of half-maximal effect. In a few lines: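 Viability readout by fluorescence (CellTiter-Fluor) on wild-type CHO-K1 cells exposed for 16hr at 37C and 5% CO2 to compounds delivered in DMSO; reagent incubated 1hr before reading.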
The nature of assay [11]: Caspase-3/7 induction in HepG2 cells by small molecules, qHTS cell viability counter screen (AID 1346981). Note: series mostly up to about 92 µM; nearly all actives have a fitted effect of over 30% in size. In a few lines:
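Fluorescence read-out of live-cell protease activity (CellTiter-Fluor) after 1 hr with reagent. This was measured in the same wells as the caspase-3/7 luminescence, on HepG2 cells exposed to DMSO-dissolved compounds for 16 hr at 37 C.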

For assay [12], the target named is Nuclear receptor subfamily 1 group I member 2 (Homo sapiens) (UniProt O75469). The assay can be described thus: Human pregnane X receptor (PXR) small molecule agonists, qHTS assay (AID 1346982). Note: nearly all actives have a fitted effect of over 35% in size. Note: potency is the fitted concentration of half-maximal effect. In a few lines: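 HepG2 PXR-Luc reporter line, 5% charcoal-stripped FBS; 5 hr pre-incubation, compound (DMSO) 24 hr at 37 C/5% CO2; ONE-Glo 30 min RT; luminescence read-out.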

Assay [13] has as its target Cytochrome P450 2D6 (Homo sapiens) (UniProt P10635). The experiment in a line: Cytochrome P450 Family 2 Subfamily D Member 6 (CYP2D6) small molecule antagonists: luciferase reporter qHTS assay (AID 1671196). Note: nearly all actives have a fitted effect of over 50% in size. Note: potency is the fitted concentration of half-maximal effect. In a few lines:
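Luminogenic proluciferin substrate, CYP2D6 enzyme; 10 min RT preincubation with compound, NADPH regeneration system added, 1 h RT. Stop/detection reagent, 20 min RT, luminescence read (RLU). Signal proportional to CYP activity.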
(In a reporter assay the amount or activity of a reporter protein is the signal.)

Assay [14] deals with Cytochrome P450 2C19 (Homo sapiens) (UniProt P33261). The experiment in a line: Cytochrome P450 Family 2 Subfamily C Member 19 (CYP2C19) small molecule antagonists: luciferase reporter qHTS assay (AID 1671197). Note: nearly all actives have a fitted effect of over 65% in size. Note: potency is the fitted concentration of half-maximal effect. In a few lines: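 Enzyme-substrate mix with proluciferin substrate (P450-Glo CYP2C19 system) preincubated with compounds 10 min at room temperature; NADPH regeneration solution added, 37C for 1 h; detection reagent stops reaction, luminescence read after 20 min. Ketoconazole positive control.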

A short description of assay [15]: Caspase-3/7 induction in CHO-K1 cells by small molecules, qHTS assay (AID 1346980). Note: nearly all actives have a fitted effect of over 15% in size. In a few lines:
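Wild-type cells were seeded at 1,500 per well and settled 5 hr at 37 C, 5% CO2, then exposed to DMSO-dissolved compounds for 17 hr. Caspase-Glo 3/7 reagent was added, and luminescence was read after 30min at room temperature.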

Assay [16] addresses Cytochrome P450 2C9 (Homo sapiens) (UniProt P11712). The experiment in a line: Cytochrome P450 Family 2 Subfamily C Member 9 (CYP2C9) small molecule antagonists: luciferase reporter qHTS assay (AID 1671198). Note: nearly all actives have a fitted effect of over 50% in size. Note: potency is the fitted concentration of half-maximal effect. In a few lines:
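CYP2C9 activity was measured with a P450-Glo proluciferin substrate. Enzyme–substrate mix was held with compound for 10 min at room temperature, then NADPH regeneration solution was added for 1 h at 37C. Luciferin product was read as luminescence.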

Assay [17] has as its target Thyrotropin-releasing hormone receptor (Homo sapiens) (UniProt P34981). The assay can be described thus: qHTS assay to identify small molecule antagonists of the thyrotropin-releasing hormone receptor (TRHR) signaling pathway (AID 1346877; active = well fitted inhibition curve with a large enough effect in the repeat runs, not every such curve was filed as active; note: series mostly up to about 51 µM). In a few lines:
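HEK293/TRHR cells, 18 h, 37 °C; Ca2+ dye 2 h; cpd 5 min RT; TRH 1 nM final; fluorescence read 3 min, 1 s intervals; 15 concs, triplicate.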

The target is the same in assay [18]. The assay can be described thus: qHTS assay to identify small molecule agonists of the thyrotropin-releasing hormone receptor (TRHR) signaling pathway (AID 1346891; calls by dose curve;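 note: HEK293 cells expressing TRHR with calcium dye readout; series mostly up to about 58 µM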). In a few lines:
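Compounds were tested as agonists at 15 concentrations, in triplicate, on TRHR-Hek293 cells; calcium-sensitive dye fluorescence was recorded for 3 min following addition.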

Assay [19] addresses Nuclear receptor subfamily 1 group I member 2 (Homo sapiens) (UniProt O75469). The experiment in a line: CYP3A4 induction through human pregnane X receptor (PXR) by small molecules, qHTS assay (AID 1346984). Note: nearly all actives have a fitted effect of over 40% in size. In a few lines:
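HepG2-derived DPX-2 line carrying PXR plus a CYP3A4-promoter luciferase reporter; cells plated 5 hr, compound-exposed 24 hr at 37C. CYP3A4 activity probed with 3uM (final) Luciferin-IPA for 3hr, then luciferase read after One-Glo.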

Assay [20] has the same target. The experiment in a line: Human pregnane X receptor (PXR) activation by small molecules, qHTS assay (AID 1346985). Note: nearly all actives have a fitted effect of over 40% in size. In a few lines: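 DPX-2 cells (HepG2 co-transfected with a PXR response element and a CYP3A4-promoter luciferase construct) were seeded at 2,000 per well, rested 5 hr at 37C, then exposed to DMSO-dissolved compounds for 24 hr. Activation was read as luciferase luminescence.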

“And” between values parts separate entries of the source, which are not always exact repeats. Equal values may be shown once. Inconclusive results are not listed. Where a structure was tested more than once in an assay, its records may differ in their call. The source made the active and inactive calls. Unless noted, calls come from the whole dose curve; as a rule, active = well fitted curve in the direction sought with a large enough effect in the repeat runs; inconclusive = weak or mixed curves; inactive = no such curve, though single readings can be large; an effect the other way counts as inactive or inconclusive.

Chain of Nuclear receptor subfamily 1 group I member 2 (Homo sapiens) (O75469 whole entry, looked up): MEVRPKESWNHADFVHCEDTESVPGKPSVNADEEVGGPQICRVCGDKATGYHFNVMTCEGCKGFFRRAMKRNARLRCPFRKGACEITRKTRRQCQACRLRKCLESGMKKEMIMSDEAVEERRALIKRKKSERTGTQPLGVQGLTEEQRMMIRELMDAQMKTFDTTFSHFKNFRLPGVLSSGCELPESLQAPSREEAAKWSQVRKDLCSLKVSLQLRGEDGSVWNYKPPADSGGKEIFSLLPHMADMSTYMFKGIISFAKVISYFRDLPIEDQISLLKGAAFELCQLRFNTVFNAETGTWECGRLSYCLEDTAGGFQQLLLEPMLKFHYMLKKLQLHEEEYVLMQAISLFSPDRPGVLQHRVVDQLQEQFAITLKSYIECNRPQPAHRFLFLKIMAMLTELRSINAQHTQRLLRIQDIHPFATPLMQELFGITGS
Chain of Thyrotropin-releasing hormone receptor (Homo sapiens) (P34981 whole entry, looked up): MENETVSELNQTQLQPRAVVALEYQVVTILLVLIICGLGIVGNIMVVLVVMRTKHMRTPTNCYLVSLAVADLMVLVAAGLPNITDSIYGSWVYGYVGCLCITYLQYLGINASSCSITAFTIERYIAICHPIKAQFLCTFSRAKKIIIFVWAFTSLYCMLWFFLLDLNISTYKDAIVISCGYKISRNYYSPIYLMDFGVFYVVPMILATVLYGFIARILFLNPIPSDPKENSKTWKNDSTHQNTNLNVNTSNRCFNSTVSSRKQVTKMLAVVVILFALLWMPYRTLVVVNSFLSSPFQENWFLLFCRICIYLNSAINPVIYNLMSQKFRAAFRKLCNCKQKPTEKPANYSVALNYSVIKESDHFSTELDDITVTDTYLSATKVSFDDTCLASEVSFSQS
Chain of Progesterone receptor (Homo sapiens) (P06401 whole entry, looked up): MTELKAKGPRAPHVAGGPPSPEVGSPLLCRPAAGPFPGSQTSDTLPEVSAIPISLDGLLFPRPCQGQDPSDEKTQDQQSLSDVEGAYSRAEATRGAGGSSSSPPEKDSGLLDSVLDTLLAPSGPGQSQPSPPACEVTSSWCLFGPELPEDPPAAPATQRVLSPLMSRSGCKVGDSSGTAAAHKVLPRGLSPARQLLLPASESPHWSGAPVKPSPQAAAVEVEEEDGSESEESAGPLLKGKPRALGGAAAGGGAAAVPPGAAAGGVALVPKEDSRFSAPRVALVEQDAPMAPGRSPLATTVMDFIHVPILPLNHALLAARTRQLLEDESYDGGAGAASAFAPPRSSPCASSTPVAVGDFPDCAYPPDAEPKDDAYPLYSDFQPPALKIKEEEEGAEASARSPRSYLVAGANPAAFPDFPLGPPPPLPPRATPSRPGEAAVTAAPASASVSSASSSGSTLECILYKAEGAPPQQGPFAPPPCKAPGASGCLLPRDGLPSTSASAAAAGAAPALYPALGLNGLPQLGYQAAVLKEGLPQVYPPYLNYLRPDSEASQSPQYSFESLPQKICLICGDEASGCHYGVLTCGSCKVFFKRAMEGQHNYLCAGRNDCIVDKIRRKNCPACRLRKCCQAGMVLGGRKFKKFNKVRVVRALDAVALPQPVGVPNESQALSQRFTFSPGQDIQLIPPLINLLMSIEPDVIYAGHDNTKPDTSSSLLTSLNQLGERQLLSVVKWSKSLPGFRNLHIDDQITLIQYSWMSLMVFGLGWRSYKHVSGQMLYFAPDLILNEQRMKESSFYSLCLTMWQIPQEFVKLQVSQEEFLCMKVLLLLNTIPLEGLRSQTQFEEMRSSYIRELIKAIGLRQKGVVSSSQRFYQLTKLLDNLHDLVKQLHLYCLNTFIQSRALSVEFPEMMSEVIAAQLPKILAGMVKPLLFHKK
Chain of Cytochrome P450 2C9 (Homo sapiens) (P11712 whole entry, looked up): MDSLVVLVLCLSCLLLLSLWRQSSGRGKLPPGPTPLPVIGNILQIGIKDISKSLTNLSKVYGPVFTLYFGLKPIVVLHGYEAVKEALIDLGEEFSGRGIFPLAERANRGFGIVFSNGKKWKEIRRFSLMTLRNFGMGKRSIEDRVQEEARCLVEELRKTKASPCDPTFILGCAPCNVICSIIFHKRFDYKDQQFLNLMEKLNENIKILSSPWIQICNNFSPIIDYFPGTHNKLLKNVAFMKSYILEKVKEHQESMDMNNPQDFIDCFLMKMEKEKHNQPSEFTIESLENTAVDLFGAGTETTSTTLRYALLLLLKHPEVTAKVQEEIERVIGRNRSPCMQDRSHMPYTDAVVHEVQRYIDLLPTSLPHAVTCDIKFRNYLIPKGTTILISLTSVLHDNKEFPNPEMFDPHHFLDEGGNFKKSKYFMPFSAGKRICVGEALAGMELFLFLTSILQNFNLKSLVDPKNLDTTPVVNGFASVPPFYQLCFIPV
Chain of Cytochrome P450 2D6 (Homo sapiens) (P10635 whole entry, looked up): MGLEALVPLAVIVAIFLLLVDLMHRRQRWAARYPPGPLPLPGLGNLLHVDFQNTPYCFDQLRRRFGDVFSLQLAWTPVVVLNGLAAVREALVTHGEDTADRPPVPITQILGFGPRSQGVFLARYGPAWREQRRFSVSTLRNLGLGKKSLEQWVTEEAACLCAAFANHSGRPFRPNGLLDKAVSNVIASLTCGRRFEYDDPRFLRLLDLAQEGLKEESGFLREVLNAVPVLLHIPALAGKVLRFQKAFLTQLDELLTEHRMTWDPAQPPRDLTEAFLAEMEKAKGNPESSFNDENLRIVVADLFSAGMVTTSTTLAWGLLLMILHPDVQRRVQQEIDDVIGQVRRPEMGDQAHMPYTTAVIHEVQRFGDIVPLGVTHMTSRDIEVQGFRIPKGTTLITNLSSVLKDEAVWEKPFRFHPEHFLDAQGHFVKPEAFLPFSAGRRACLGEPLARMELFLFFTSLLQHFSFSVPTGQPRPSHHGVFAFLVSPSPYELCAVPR
Chain of Cytochrome P450 2C19 (Homo sapiens) (P33261 whole entry, looked up): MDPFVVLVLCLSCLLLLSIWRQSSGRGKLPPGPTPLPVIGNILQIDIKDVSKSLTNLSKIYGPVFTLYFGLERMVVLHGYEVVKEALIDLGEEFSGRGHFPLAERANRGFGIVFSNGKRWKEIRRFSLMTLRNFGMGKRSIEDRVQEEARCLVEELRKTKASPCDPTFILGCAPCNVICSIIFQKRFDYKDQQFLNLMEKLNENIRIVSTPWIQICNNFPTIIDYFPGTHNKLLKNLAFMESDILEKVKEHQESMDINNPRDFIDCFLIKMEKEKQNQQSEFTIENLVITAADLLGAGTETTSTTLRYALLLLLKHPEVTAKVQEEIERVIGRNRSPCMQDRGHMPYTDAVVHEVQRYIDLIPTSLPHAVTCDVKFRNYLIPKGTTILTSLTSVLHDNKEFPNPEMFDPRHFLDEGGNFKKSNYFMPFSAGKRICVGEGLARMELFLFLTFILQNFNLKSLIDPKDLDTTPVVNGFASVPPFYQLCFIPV

With `c1ccc2cc3ccccc3cc2c1`, the Potency entry in [1], in assay [2], in assay [3], in [4], in assay [5] and in assay [6] was “inactive” in each case. The Potency entry in assay [8], in assay [9], in assay [10], in assay [11] and in assay [13] was “inactive” each time. Further, in [7], the result was inactive. The Potency was 35.5 µM (active) and 21.7 µM (active) in assay [12]; 41.2 µM (active) and 79.6 µM (active) in assay [14].
For the molecule `CCO[Si](CCCNC(N)=O)(OCC)OCC`, the Potency result in assay [1], in assay [2], in assay [3], in assay [4], in [5] and in assay [6] was “inactive” throughout. Besides, the Potency result in [8], in assay [10], in assay [15], in assay [11], in assay [12] and in assay [13] was “inactive” in each case. Moreover, in assay [16], the Potency entry was “inactive”. The outcome in assay [7] was inactive. Besides, the Potency result in assay [14] is “inactive and 56.4 µM (active)”.
As to `O=C(O)CCCC(=O)O`, the Potency entry in assay [2], in assay [3], in assay [4], in [5], in assay [6] and in [17] was “inactive” throughout. Besides, the Potency entry in [18], in [8], in assay [10], in assay [15] and in [11] was “inactive” in each case. For the same molecule, the molecule was called inactive in [7]. In addition, the Potency was 22 µM (active) and inactive in [13]; 22 µM (active) and inactive in [14]; 39.2 µM (active) and inactive in assay [16].
Regarding `CC(=O)O[C@]1(C(C)=O)CC[C@H]2[C@@H]3C=C(C)C4=CC(=O)CC[C@]4(C)[C@H]3CC[C@@]21C`, the Potency is 0.0039 µM (active) in assay [1]; 68.6 µM (active) in assay [10]; 27.3 µM (active) in assay [12]; 7.1 µM (active) and 6.92 µM (active) in [14]; 7.96 µM (active) and 8.71 µM (active) in [16]. Besides, the Potency entry in [2], in [5], in assay [6], in assay [8], in assay [9] and in assay [11] was “inactive” throughout. In addition, the Potency entry in assay [19], in assay [20] and in [13] was “inactive” each time.
`Cc1ccc(/C(=C\CN2CCCC2)c2ccccn2)cc1`: the Potency entry in [1], in [2], in [3], in assay [4], in assay [5] and in assay [6] was “inactive” in each case. For the same molecule, the Potency entry in assay [9], in assay [10], in [15], in assay [11], in assay [12] and in assay [19] was “inactive” each time. Also, the Potency result in assay [20], in assay [14] and in [16] was “inactive” in each case. Besides, the molecule was classed as inactive in [7].
Consider `[Na+]`, for which the Potency entry in assay [1], in [2], in [3], in assay [4], in assay [5] and in assay [6] was “inactive” in each case. For the same molecule, the Potency result in assay [8], in assay [10], in assay [15], in assay [11], in [12] and in [13] was “inactive” throughout. Further, the Potency result in [16] was “inactive”. In [7], the molecule was called inactive.
With `C=CCOC(=O)C(=C)C`, the Potency entry in assay [2], in assay [3], in assay [4], in [5], in assay [6] and in assay [17] was “inactive” each time. In addition, the Potency entry in assay [18], in assay [8], in assay [9], in [10], in [15] and in assay [11] was “inactive” each time. Further, the Potency entry in assay [13], in assay [14] and in [16] was “inactive” each time. Moreover, the molecule was classed as inactive in assay [7].
